Compound activity from PubChem.
The list is not random: actives were taken first. Their share in the collection is about 2.3%.
PTHR1 ag: agonists of human PTHR1 parathyroid hormone receptor. Potency, µM (series often up to 115 µM), inactives show at the highest dose activation, usual class: activators. Q03431. actives 0.075% (n = 410,000). HEK293 GP2 PTHR1 cells, GloSensor cAMP luminescence, 1 h; also: nearly all actives have a fitted effect of over 55% in size
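HEK-293-derived GP2 cells expressing PTHR1 and a GloSensor cAMP reporter, 3,000/well, plated overnight, given luciferin plus IBMX (each 0.5 mM as added) for 1 h at 37 °C, then compound for 1 h at 37 °C. Luminescence was read after 15 min at room temperature.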
ALOX12 inh: ALOX12 (human) lipoxygenase inhibition | Potency, µM (doses to about 108 µM), for inactives: at the top dose activity change, negative = inhibition, usual class: inhibitors | actives 1.1% (n = 580,000) | purified 12hLO, xylenol orange hydroperoxide absorbance; also: % is scaled to controls: 0 for no effect and ±100 for the full control effect
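Purified human 12hLO (150 nM final) in 25 mM Hepes, 0.01% Triton X-100, pH 7.0 was preincubated 15 min at room temperature with compound. Then 40 uM arachidonic acid was added, 30 min. Hydroperoxide was read by Fe-XO absorbance ratio 573/405 nm.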
Glioma ERSR ind: ER stress response induction in glioma. U87-MG GRP78 promoter luciferase reporter, 16 h. Potency, µM, inactives show at the highest dose activation, most hits filed as activators. actives 0.02% (n = 420,000); also: series mostly up to about 76 µM; % of control where 0% means no effect; nearly all actives have a fitted effect of over 35% in size
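ERSR induction read as luciferase luminescence (Bright-Glo, 10 min at room temperature) in stably transfected human U87-MG glioma cells exposed to compounds for 16 h, using GRP78 as sensor.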
GLS inh: inhibitors of human glutaminase (GLS); O94925; GLS enzymatic activity, qHTS titration; Potency, µM (doses to about 45.5 µM), for inactives: at the top dose activity change, negative = inhibition, usual class: inhibitors; actives 0.21% (n = 410,000); also: % is scaled to controls: 0 for no effect and ±100 for the full control effect
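hKGA in 45 mM KH2PO4 pH 8.2, 0.02% Tween-20 with pin-transferred compounds; 1 mM L-glutamine (stock) plus glutamate oxidase/HRP/Amplex Red coupling added. Fluorescence read initially and after 30 min at RT.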
GLP-1R inv ag: acts as inverse agonist at human GLP-1 receptor. actives 1.6% (n = 410,000). HEK293 GLP-1R CRE-luciferase, luminescence, 24 h; GLP-1R form is constitutively active. P43220. AID 624417. Potency, µM (series often up to 38.3 µM), without a hit: top-dose activity change, negative = inhibition, actives largely listed as inhibitors; also: % is scaled to controls: 0 for no effect and ±100 for the full control effect; nearly all actives have a fitted effect of over 55% in size
Target sequence (P43220 whole entry, looked up): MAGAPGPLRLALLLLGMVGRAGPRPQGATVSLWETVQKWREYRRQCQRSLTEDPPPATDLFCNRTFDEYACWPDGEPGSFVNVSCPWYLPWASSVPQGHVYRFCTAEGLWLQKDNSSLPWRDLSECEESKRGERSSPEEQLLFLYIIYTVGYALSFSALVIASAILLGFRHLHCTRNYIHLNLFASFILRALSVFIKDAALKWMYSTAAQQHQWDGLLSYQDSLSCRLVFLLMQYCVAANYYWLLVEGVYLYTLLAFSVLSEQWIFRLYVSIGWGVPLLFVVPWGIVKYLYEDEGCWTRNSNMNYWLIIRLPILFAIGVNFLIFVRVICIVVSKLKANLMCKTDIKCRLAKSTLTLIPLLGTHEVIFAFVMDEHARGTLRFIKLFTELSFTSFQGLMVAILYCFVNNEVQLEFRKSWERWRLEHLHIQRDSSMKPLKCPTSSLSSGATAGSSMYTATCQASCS
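Readout was luciferase luminescence, measured 12 min after detection reagent at room temperature. Beforehand, GLP-1R reporter HEK293 cells had sat 12 h, then received compounds for 24 hr at 37 deg C.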
GLP1R ag: agonists of human GLP-1 receptor | P43220 | HEK293 GLP-1R CRE-luciferase, luminescence, 4-6 h; cells express a hypersensitive GLP-1R form | Potency, µM (series often up to 45.6 µM), for inactives: top-dose activation, hits mostly activators | actives 0.007% (n = 380,000); also: % of control where 0% means no effect
Numbers without * were called inactive; i = inactive; u = inconclusive; x = no result shown; ! = a repeat was not active; [ ] = dose if it differs, or a comment. Calls follow the shape of the dose curve; as a rule, active = well fitted curve in the direction sought with a large enough effect; inconclusive = small, poorly fitted or top-dose-only effect, or another doubt; inactive = no such curve, though single readings can be large; an effect the other way counts as inactive or inconclusive. Potency is read from the fitted curve at half-maximal effect.

SMILES	PTHR1 ag	ALOX12 inh	Glioma ERSR ind	GLS inh	GLP-1R inv ag	GLP1R ag
CCCC(C)NC(=O)COC(=O)c1c(C)n(C2CC2)c2ccc(OC)cc12 (centres undefined)	x	7%	x	x	x	x
CCC(CC)c1cc([C@H]2CN3CC[C@H]2C[C@@H]3CNC(=O)Nc2cccc(C#N)c2)nc(-c2ccncc2)n1	x	33%	x	x	x	x
CN(C)C(=O)Oc1ccc(OC(=O)N(C)C)cc1	i	322%	2%	0%	5%	-2%
C/C=C/c1ccc(OCC(=O)N2CCN(CCOc3ccccc3)CC2)c(OC)c1	x	2%	x	x	x	x
COC(=O)C1=C(c2ccccc2OCc2ccccc2)C[C@@H]2CC[C@H]1N2C(=O)NCCc1ccc(F)cc1	-24%	1%	-4%	4%	22µM*	-2%
COc1ccccc1CNC(=O)[C@H]1CN2CCC1C[C@@H]2Cn1cc(C(C)(C)O)nn1 (some centres undefined)	x	23%[176 µM]	x	x	x	x
Clc1ccccc1CNCCc1c[nH]c2ccccc12	-8%	-7%	0%	11%	u	16%
CCCCCCOc1ccc(CN2CCN(C)CC2)cc1	i	-22%	-2%	u	3.2µM*	-10%
Cc1cccc(-n2c(/C=C/c3ccco3)nc3ccccc3c2=O)c1	x	25µM*	x	x	x	x
O=C1NC(=O)N(c2cccc(Br)c2)C(=O)/C1=C/c1ccsc1	-28%	45µM*	-5%	-11%	u	2%
Cc1ccc2c(n1)N(C)[C@H](CO)CCN(C1COC1)C2	x	9%[176 µM]	x	x	x	x
Fc1ccc(C(OCCN2CCCC2)c2ccc(Br)cc2)cc1 (centres undefined)	-2%	16%	-1%	-8%	5.6µM*	3%
COc1ccc(N2C(=O)/C(=C/c3ccc(OC)c(OC)c3)C(=O)NC2=S)cc1	-10%	50µM*	0%	-20%	10%	-1%
CCCNC(=O)N1CC2CN(C(C)C)CC(C1)O2	x	27%	x	x	x	x
COC(=O)C1=C(c2cc3ccccc3s2)C[C@@H]2CC[C@H]1N2C(=O)N1CCC(C)CC1	-37%	-29%	-2%	1%	10µM*	25%
CC(=O)C(C#N)c1ccccc1 (centres undefined)	x	-9%	x	x	x	x
CN1C(=O)NC(=O)/C(=C\c2ccc([N+](=O)[O-])o2)C1=O	-4%	x	-4%	7.1µM*	5%	-3%
CC1CN(c2ccccc2)NC1=O (centres undefined)	i	28µM*	2%	u	-11%	-1%
Cn1nc(-c2ccc(F)cc2)cc1[C@H]1CN2CC[C@H]1C[C@@H]2CNC(=O)c1ccc2c(c1)OCO2	x	26%	x	x	x	x
COc1ccc(C[C@@H]2c3cc(O)c(OC)cc3CCN2C)cc1O	2%	8%	0%	37%	-1%	-1%
COC(=O)Cc1ccccc1	x	-2%[176 µM]	x	x	x	x
CN(C)C1(c2nnnn2-c2ccc(Cl)cc2)CCCCC1	-7%	-12%	-3%	1%	u	9%
COc1ccc(-c2cc(C(=O)N3CCN(c4ccccc4OC)CC3)c3cc(C(C)C)ccc3n2)cc1	-8%	u	-2%	-14%	8.9µM*	x
Cc1ccccc1C(O)(Cc1ccccc1)C1CN2CCC1CC2 (centres undefined)	-7%	u	-7%	9%	0.79µM*	-1%
COc1cccc(NP(=O)(Oc2ccccc2)Oc2ccccc2)c1	-35%	-12%	1%	18%	5µM*	-4%
SMILES	PTHR1 ag	ALOX12 inh	Glioma ERSR ind	GLS inh	GLP-1R inv ag	GLP1R ag
O=C1NC(=O)C(=Cc2ccc(SC3CCCCC3)o2)C(=O)N1	i	22µM*	-14%	-5%	u	-7%
NC[C@H](CS(=O)(=O)O)c1ccc(Cl)cc1	x	0%	-5%	x	x	x
CC(C)(C)c1cc(C=C(C#N)C#N)cc(C(C)(C)C)c1O	-94%	u	-6%	-8%	u	-3%
C=C[C@@H]1C[C@@]1(C)[C@@H](NP(=O)(c1ccccc1)c1ccccc1)c1ccccc1	-21%	9%	-5%	0%	10µM*	11%
C[C@]12CC[C@H]3[C@@H](CC[C@]4(O)C[C@@H](O)CC[C@]34C=O)[C@@]1(O)CC[C@@H]2C1=CC(=O)OC1	-37%	6%	-5%	-5%	1µM*	-10%
C[n+]1c(-c2ccccc2)c2cc(N)ccc2c2ccc(N)cc21	-3%	u	-5%	-8%	1.8µM*	-3%
Fc1ccc(C(OCCN2CCN(CCCc3ccccc3)CC2)c2ccc(F)cc2)cc1	-92%	2.7µM*!	-8%	0%	x	-1%
CN=CNc1ccc(C)cc1C	x	0%[176 µM]	x	x	x	x
CCN(C1CCOCC1)C1CNC1	x	6%	x	x	x	x
C#C[C@H]1CN2CC[C@H]1C[C@@H]2COC(=O)NCCC	x	8.9µM*	x	x	x	x
Cc1[nH]c2ccccc2c1CCN	i	-6%	-2%	18%	-17%	-3%
O=C1NC(=S)N(c2ccccc2F)C(=O)/C1=C\c1cccs1	-36%	32µM*	-13%	-14%	11%	0%
Nc1cccc(-c2cn(C[C@H]3CC4CCN3C[C@@H]4C(=O)NC3CCCCC3)nn2)c1 (some centres undefined)	x	75%[176 µM]	x	x	x	x
CN1CCN2C(=O)N(c3ccccc3)C[C@H]2C1	x	45%[176 µM]	x	x	x	x
COCCNC(=O)[C@H]1CN2CC[C@H]1C[C@@H]2Cn1cc(CC2CCCCC2)nn1	x	2%[176 µM]	x	x	x	x
O=Cc1cn(Cc2ccc([N+](=O)[O-])cc2)c2ccccc12	i	-2%	-4%	7%	2.2µM*	-1%
CCOc1ccc(N2C(=O)/C(=C\c3cccs3)C(=O)NC2=S)cc1	-8%	u	-15%	-11%	19%	0%
CCn1c(=O)c(=O)[nH]c2cc(C(=O)N3C4CCC3CC4)ccc21	x	21%	x	x	x	x
O=C(NC[C@H]1C[C@@H]2CCN1C[C@@H]2CN1CCN(c2ccccn2)CC1)Nc1ccsc1	x	74%	x	x	x	x
O=C1NC(=O)C(=Cc2ccc(-c3cc(Cl)ccc3[N+](=O)[O-])o2)C(=O)N1	-66%	6.3µM*	-5%	u	-5%	2%
Cn1nc(C(C)(C)C)cc1C(=O)N1CCCCC1c1cc(C(=O)Nc2ccc(F)c(Cl)c2)no1 (centres undefined)	-89%	0%	-4%	5%	10µM*	-7%
Cc1cccc(N2C(=O)/C(=C/c3ccc(N4CCN(C)CC4)o3)C(=O)NC2=S)c1C	-17%	45µM*	0%	u	17%	-1%
CCCCCSc1cc(O)c(C(CNC)C(C)C)cc1OC (centres undefined)	-1%	u	-4%	-15%	10µM*	9%
